Shown are actives, neighbours in structure and some others; about 6.5% of the full set was active somewhere.
TGFb SMAD3 inh – inhibitors of TGF-b signaling | Potency, µM (top dose mostly 46.1 µM), for the others: at the highest dose activity, negative = inhibition, hits mostly inhibitors | hit rate 1.2% among 410,000 | HepG2 CAGA-GFP TGF-b/SMAD3 reporter, GFP fluorescence, 18 h; TGF-beta stimulated, 500 pg/mL final; also: potency is read from the fitted curve at half-maximal effect; % is scaled to controls: 0 for no effect and ±100 for the full control effect; nearly all actives have a fitted effect of over 65% in size
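Using HEPG2 CAGA-GFP reporter cells at 1000 cells/well, we pinned test compounds, stimulated with recombinant TGF-beta (500 pg/mL final) and measured total well GFP after 18 h.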
HT1080 IDH1KD tx – kills HT-1080 cells with IDH1 knockdown; HT-1080 IDH1 knockdown viability, ATP luminescence, 48 h; Potency, µM (top dose mostly 46.1 µM), for inactives: at the top dose activity, negative = toxicity, hits mostly cytotoxic; hit rate 2% among 360,000;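 also: potency is read from the fitted curve at half-maximal effect; 0% = DMSO wells and -100% = cell-free medium wells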
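HT-1080-IDH1KD cells (IDH1 knocked down), 750/well in RPMI with 5% FBS, treated with compound 48 h at 37 degrees C. Viability by CellTiter-Glo luminescence, normalised to DMSO and no-cell wells; concentration-response curves classed.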
IL1B secr inh – inflammasome signaling inhibition, IL-1 beta readout; THP-1 LPS/ATP IL-1B secretion, AlphaLISA, 16 h; hits give low values; activity change, % at 57.5 µM; hit rate 4.7% among 360,000; AID 743279; in the data active = activity change below about -50%; inconclusive = mostly about -30% to -49%; also: % is scaled to controls: 0 for no effect and ±100 for the full control effect
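THP-1 cells pretreated 1 hr with compounds (up to 57.5 uM final), then stimulated with LPS (250 ng/mL final) plus ATP (1.25 mM final); secreted IL-1B measured by AlphaLISA after 16 hr, decreased signal indicating inhibition.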
HepG2 tox – counter-screen for TGF-b inhibitors: cytotoxicity in HepG2 cells; HepG2 CAGA-GFP viability, ATP luminescence, 18 h; Potency, µM (top dose mostly 46.1 µM), for inactives: at the top dose activity change, negative = cytotoxicity, usual class: cytotoxic; hit rate 0.76% among 410,000; also: potency is read from the fitted curve at half-maximal effect
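HepG2 CAGA-GFP cells (1000/well, DMEM with 1% FBS) received compound, then TGF-beta at 500 pg/mL final, and were incubated 18 hours at 37 degrees C. Viability was read by CellTiter-Glo luminescence. Media-only wells were set as complete cell-killing and DMSO as no toxicity.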
Giardia kill – kills Giardia lamblia; Giardia lamblia trophozoite viability; hit rate 0.15% among 340,000; activity change, % at 7.66 µM, hits read low; in the data active = activity change below about -80%; inconclusive = between about -30% and that limit;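 also: parasites exposed to compound for two days anaerobically before the ATP read; % is scaled to controls: 0 for no effect and ±100 for the full control effect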
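Viability, read as ATP luminescence: trophozoites at 100 cells/well, compound added, 48 hrs anaerobic at 37 deg C, then 15-30 min room-temperature development before reading.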
HT1080NT lethal – kills 2HG-producing HT-1080-NT fibrosarcoma cells | HT-1080-NT fibrosarcoma viability, CellTiter-Glo ATP luminescence, 48 h | Potency, µM (doses to about 46.1 µM), for the others: at the top dose activity, negative = less viability, hits mostly cytotoxic | hit rate 1.6% among 360,000;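 also: NT is the 2HG producing partner of a matched IDH1 knockdown line; potency is read from the fitted curve at half-maximal effect; 0% = DMSO-treated cells and -100% = media-only wells without cells; nearly all actives have a fitted effect of over 55% in size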
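Viability by CellTiter-Glo luminescence after 48 h compound exposure at 37C of HT-1080-NT cells (750/well, RPMI, 5% FBS). % activity scaled between DMSO wells and medium-only wells, then curve-fitted and categorized by curve class.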
Numbers without * were called inactive; ? = inconclusive; / = not tested or not shown. Unless noted, calls follow the shape of the dose curve; as a rule, active = well fitted curve in the direction sought with a large enough effect; inconclusive = small, poorly fitted or top-dose-only effect, or another doubt; inactive = no such curve, though single readings can be large; an effect the other way counts as inactive or inconclusive.

SMILES	TGFb SMAD3 inh	HT1080 IDH1KD tx	IL1B secr inh	HepG2 tox	Giardia kill	HT1080NT lethal
O=c1[nH]c2ccccc2n1C1CCN(C(c2ccccc2OC(F)(F)F)c2nnnn2Cc2ccccc2)CC1 (centres undefined)	11.2µM*	?	-15.8	-38.6%	/	25.9µM*
O=c1[nH]c2ccccc2n1C1CCN(C(CCc2ccccc2)c2nnnn2Cc2ccccc2)CC1 (centres undefined)	?	6.51µM*	-93.1*	-91.0%	/	7.31µM*
COc1nc(NCC2CCCO2)nc(N2CC3CC(C2)c2cccc(=O)n2C3)n1 (centres undefined)	4.9%	1.7%	9.3	14.2%	10.2	0.0%
COc1ccc(NP(=O)(Oc2cccc(C)c2)Oc2cccc(C)c2)cc1OC	15.8µM*	1.4%	0.0	-43.4%	-3.4	-9.2%
O=C1NC(=O)N(c2ccc3c(c2)OCO3)C(=O)/C1=C/c1cccs1	-9.9%	-13.1%	-103.8*	-9.1%	11.2	4.4%
COc1ccc2c(c1)C(NC(C)=O)CCc1cc(OC)c(OC)c(OC)c1-2 (centres undefined)	-52.9%	?	29.7	-24.3%	19.4	0.0058µM*
COc1ccc(C(c2nnnn2Cc2ccccc2)N2CCC(n3c(=O)[nH]c4ccccc43)CC2)cc1 (centres undefined)	?	?	-1.1	0.8%	/	?
C[C@]12CC[C@H](O)CC1=CCC1C2CC[C@@]2(C)C1C[C@@H]1CC(=O)O[C@@H]12 (some centres undefined)	-0.7%	-4.8%	57.8	-12.0%	-7.3	-0.4%
C[C@]12CCC(OC(=O)CCC(=O)O)CC1=CCC1C2CC[C@]2(C)C(=O)CCC12 (some centres undefined)	0.0%	2.5%	-8.4	-9.3%	-14.3	5.7%
COC(=O)C1=C(c2ccc(F)cc2F)C[C@@H]2CC[C@H]1N2C(=O)N1CCC(C)CC1	-11.4%	-13.9%	8.7	-3.5%	-7.1	0.0%
CCN(CC)C(=O)c1ccc(NC(=O)c2cccc(C(F)(F)F)c2)cc1	-12.6%	11.0%	?	-12.9%	-20.0	2.4%
Cc1nc2cc([N+](=O)[O-])ccc2c(=O)n1-c1cccc(Br)c1	4.0%	-8.7%	-12.4	-10.9%	5.4	-10.3%
O=c1[nH]c2ccccc2n1C1CCN(C(CCc2ccccc2)c2nnnn2C2CCCCC2)CC1 (centres undefined)	?	15.9%	-60.8*	-6.9%	/	9.0%
COc1cc2c(cc1OC)CN(c1ccc([N+](=O)[O-])c(C(F)(F)F)c1)CC2	-26.1%	?	-51.2*	-31.0%	?	?
O=c1[nH]c2ccccc2n1C1CCN(C(c2cccs2)c2nnnn2Cc2ccccc2)CC1 (centres undefined)	?	16.4µM*	?	-31.3%	/	18.4µM*
C[C@]12CCC3C(CC[C@H]4C[C@@H](O)CC[C@]34C)[C@H]1C=CC2=O (some centres undefined)	?	?	-23.9	-6.9%	-17.1	-17.1%
CSCCC(c1nnnn1Cc1ccccc1)N1CCC(n2c(=O)[nH]c3ccccc32)CC1 (centres undefined)	?	?	-22.5	-16.4%	/	?
O=C(NN=Cc1ccc(N(CCCl)CCCl)cc1)c1cccc([N+](=O)[O-])c1	-53.2%	?	-5.0	-40.5%	?	-25.6%
COc1ccccc1OP(=O)(Nc1ccc(Br)cc1)Oc1ccccc1OC	15.8µM*	-12.4%	?	-79.2%	-6.7	2.4%
COc1ccc(NP(=O)(Oc2ccc(Cl)cc2)Oc2ccc(Cl)cc2)cc1OC	20µM*	?	?	-47.2%	-9.0	?
COc1ccc(C2NCc3ccc4c(c3-n3cccc32)OCO4)cc1O (centres undefined)	?	1.84µM*	-9.9	-0.3%	6.0	?
COCCCn1c(N)c(C(=O)OCCOC)c2nc3ccccc3nc21	-23.0%	15.0%	-18.5	-2.9%	3.2	17.8%
CCN1C(=O)/C(=C/c2ccc3c(c2)CCN3CCCCl)C(=O)NC1=S	1.2%	5.2%	-18.7	-23.6%	1.9	13.7%
Cc1cccc(OP(=O)(Nc2ccc(F)cc2)Oc2cccc(C)c2)c1	?	?	-72.0*	-84.2%	-6.0	23.1µM*
Cc1nccn1-c1c([N+](=O)[O-])c(=O)n(C)c2ccccc12	?	-20.7%	-91.6*	10.4%	5.2	-13.8%
SMILES	TGFb SMAD3 inh	HT1080 IDH1KD tx	IL1B secr inh	HepG2 tox	Giardia kill	HT1080NT lethal
COc1ccc(CCNC2CCCCCC2)cc1	0.4%	-2.7%	5.2	0.4%	11.9	-2.3%
O=c1[nH]c2ccccc2n1C1CCN(C(c2nnnn2Cc2ccccc2)C2CC2)CC1 (centres undefined)	-40.2%	20.6µM*	-4.7	0.3%	/	?
CC1CN1c1cc2c(c3c1ccn3C)C1CCC2C1 (centres undefined)	-21.3%	5.3%	21.8	-2.5%	/	-0.4%
CN1CCC2(CC1)c1ccccc1-c1ccccc12	3.0%	-14.7%	-67.1*	-8.2%	9.7	-8.2%
Clc1ccc(CN2CCNCC2)cc1	-0.9%	2.9%	6.1	12.5%	-2.8	0.1%
CCc1ccc(-c2nn(Cc3ccccc3)cc2C=O)cc1	-0.4%	-24.2%	-59.2*	2.4%	0.7	?
O=c1[nH]c2ccccc2n1C1CCN(C(c2cc3ccccc3o2)c2nnnn2-c2ccc3c(c2)OCCO3)CC1 (centres undefined)	-20.9%	18.4µM*	?	-15.4%	/	?
Cc1c(C(=O)N2CCC3(CC2)OCCO3)sc2ncnc(N3CCN(c4ccccn4)CC3)c12	-29.3%	7.2%	-80.7*	4.1%	9.3	0.0%
Cn1c(O)c(C=Nc2ccc(F)cc2)c(=O)[nH]c1=O	-4.2%	-1.0%	-3.7	-3.6%	27.4	-5.4%
COc1cc2c(c(OC)c1OC)-c1ccc(OC)c(=O)cc1C(NC(C)=O)CC2 (centres undefined)	-24.6%	?	163.9	-2.5%	-10.7	0.0146µM*
c1cc2n(c1)-c1c(ccc3c1OCO3)CNC2c1ccc2c(c1)OCO2 (centres undefined)	-4.2%	?	-26.9	-13.7%	-3.5	?
COCCO[C@H]1CC[C@@]2(C)C(=CCC3C2CC[C@@]2(C)C3CC[C@]2(C)O)C1 (some centres undefined)	39.0%	-4.4%	-71.6*	-25.6%	10.2	-7.0%
COc1ccc(OC)c(CC(=O)O)c1	-3.1%	-0.2%	2.0	-2.5%	2.5	6.1%

Source: PubChem BioAssay (National Center for Advancing Translational Sciences (NCATS))
